Experimental data from the supplement of paper PMC10981050.
Where a name gives a salt, the structure may show the parent alone.

test system: K562; assay: cell viability relative to vehicle control; higher = less cytotoxic; details: 10 µM; SRSF2 genotype: SRSF2 wt/wt
Procedure, shortened: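 Mutant clones made by CRISPR editing and their isogenic wild-type counterparts, from four leukaemia lines, were exposed to a single 10 µM dose of each library compound for 48 h. The supernatant was then removed and CellTiter-Glo luminescence was read. Viability was reported as percent of the on-plate vehicle control.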

Q: How did the cell viability turn out when `O=C(CCc1ccc(O)cc1)c1c(O)cc(O[C@@H]2O[C@H](CO)[C@@H](O)[C@H](O)[C@H]2O)cc1O` [Trilobatin] was run?
A: Its cell viability is 96.8%.

Q: `CC(C)n1nc(-c2ccc3oc(N)nc3c2)c2c(N)ncnc21` was tested. Which cell viability did it give?
A: Its cell viability is 29.9%.

Q: For `COc1ccc(COc2ccc(Cc3cnc(N)nc3N)cc2OC)cc1`, which cell viability is on record?
A: Its cell viability is 80%.

Q: With `COc1cc(O)c(C(=O)Nc2nc(C(=O)NCCN(C(C)C)C(C)C)cs2)cc1OC` [Acotiamide hydrochloride] as the molecule, how does the cell viability read?
A: Its cell viability is 103%.

Q: How did the cell viability turn out when `CC(=O)N1C[C@H](O)C[C@H]1C(=O)O` [Oxaceprol] was run?
A: The cell viability was 99.3%.

Q: With `C/C=C(/C)C(=O)O[C@H]1[C@@H](OC(=O)CC(C)C)c2c(ccc3ccc(=O)oc23)OC1(C)C` [Praeruptorin E] as the molecule, how does the cell viability read?
A: The cell viability was 79%.

Q: Which cell viability does the source give for `CC(C)[C@H](O)C(=O)N[C@@H](C)C(=O)N[C@@H]1C(=O)N(C)CCc2ccccc21` here?
A: The cell viability was 106%.

Q: `O=C(O)C1=CO[C@@H](O[C@@H]2O[C@H](CO)[C@@H](O)[C@H](O)[C@H]2O)[C@@H]2C(CO)=CC[C@H]12` [Geniposidic acid] was tested. Which cell viability did it give?
A: The cell viability was 93.8%.

Q: How did the cell viability turn out when `NC(=O)[C@@H]1CC[C@@H]2CN1C(=O)N2OS(=O)(=O)O` [Avibactam sodium] was run?
A: Its cell viability is 112%.

Q: With `Oc1cc(O)c2c(c1)OC(c1ccc(O)c(O)c1)C(OC1(c3ccc(O)c(O)c3)Oc3cc(O)cc(O)c3C(O)C1O)C2` (stereo not given) [Proanthocyanidins] as the molecule, how does the cell viability read?
A: The cell viability was 104%.

Q: `CC(=O)OCC(=O)[C@@]1(O)[C@H](C)C[C@H]2[C@@H]3CCC4=CC(=O)C=C[C@]4(C)[C@@]3(F)[C@@H](O)C[C@@]21C` [Dexamethasone acetate] was tested. Which cell viability did it give?
A: The cell viability was 106%.

Q: How did the cell viability turn out when `CCNC1(C(N)=O)CCN(c2ncnc3c2nc(-c2ccccc2Cl)n3-c2ccc(Cl)cc2)CC1` was run?
A: Its cell viability is 79.1%.

Q: With `COc1cc(Cc2cnc(N)nc2N)cc(OC)c1OC` [Trimethoprim] as the molecule, how does the cell viability read?
A: The cell viability was 94.4%.

Q: Which cell viability does the source give for `CCOC(=O)CC(=O)N1CCSC1COc1ccccc1OC` (stereo not given) [Moguisteine] here?
A: Its cell viability is 97.3%.

Q: For `O=C(O)C=CCCCCCCCO` [Royal jelly acid], which cell viability is on record?
A: Its cell viability is 102%.

Q: Which cell viability does the source give for `COc1cc2c(cc1O)CC[n+]1cc3c(OC)c(OC)ccc3cc1-2` [Jatrorrhizine chloride] here?
A: The cell viability was 90.3%.

Q: For `CC(C)(C)S(=O)(=O)c1ccc2nccc(Nc3n[nH]c4ccc(F)cc34)c2c1`, which cell viability is on record?
A: The cell viability was 98.8%.

Q: For `Nc1c(Br)cc(Br)cc1CN[C@H]1CC[C@H](O)CC1` [Ambroxol HCl], which cell viability is on record?
A: The cell viability was 105%.

Q: Which cell viability does the source give for `CN(C)CCCCC(=O)Nc1ccc(NC(=S)NC(=O)c2ccc(C(C)(C)C)cc2)cc1` [Tenovin-6] here?
A: Its cell viability is 12.4%.

Q: Which cell viability does the source give for `Nc1nc2n[nH]nc2c(=O)[nH]1` [Azaguanine-8] here?
A: The cell viability was 82.5%.

Q: Which cell viability does the source give for `OCCOCCN1CCN(C(c2ccccc2)c2ccc(Cl)cc2)CC1` (stereo not given) [Hydroxyzine 2HCl] here?
A: Its cell viability is 96.4%.

Q: Which cell viability does the source give for `c1cc2c(c3c1C[C@H]1c4cc5c(cc4CCN1C3)OCO5)OCO2` [Stylopine hydrochloride] here?
A: Its cell viability is 91.4%.

Q: With `COc1c(-c2ccc3cc(NS(C)(=O)=O)ccc3c2)cc(-n2ccc(=O)[nH]c2=O)cc1C(C)(C)C` [S5402 Dasabuvir(ABT-333).cdx] as the molecule, how does the cell viability read?
A: Its cell viability is 80.6%.

Q: With `OC[C@H]1O[C@@H](n2cnc3c(O)nc(O)nc32)[C@H](O)[C@@H]1O` [Xanthosine] as the molecule, how does the cell viability read?
A: The cell viability was 96%.

Q: `CCOc1ccccc1N=Nc1c(C)[nH]n(-c2nc(-c3ccccc3)cs2)c1=O` was tested. Which cell viability did it give?
A: The cell viability was 91.9%.

Q: For `Cc1ccc([C@@H]2O[C@H](CO)[C@@H](O)[C@H](O)[C@H]2O)cc1Cc1ccc(-c2ccc(F)cc2)s1` [Canagliflozin], which cell viability is on record?
A: The cell viability was 99.7%.

Q: Which cell viability does the source give for `O=S1(=O)CCN(CN2CCS(=O)(=O)NC2)CN1` [Taurolidine] here?
A: The cell viability was 108%.

Q: `CC(=O)OCC(=O)[C@@]1(O)CC[C@H]2[C@@H]3CCC4=CC(=O)CC[C@]4(C)[C@@]3(F)[C@@H](O)C[C@@]21C` [Fludrocortisone acetate] was tested. Which cell viability did it give?
A: The cell viability was 104%.

Q: For `CCCCC(CC)COC(=O)C=Cc1ccc(OC)cc1` (stereo not given) [Octinoxate], which cell viability is on record?
A: Its cell viability is 103%.

Q: `NC(=O)c1ccc(-c2nc(-c3ccc4c(c3)OCCO4)c(-c3ccccn3)[nH]2)cc1` was tested. Which cell viability did it give?
A: The cell viability was 92.9%.

Q: For `Cc1cc(-c2cc(C)c(NCCCS(=O)(=O)O)c(C)c2)cc(C)c1N`, which cell viability is on record?
A: The cell viability was 105%.

Q: How did the cell viability turn out when `Cc1cn(-c2cc(NC(=O)c3ccc(C)c(Nc4nccc(-c5cnccn5)n4)c3)cc(C(F)(F)F)c2)cn1` [Radotinib] was run?
A: Its cell viability is 22.1%.

Q: With `O=c1c2ccccc2oc2ccccc12` [Xanthone (Genicide)] as the molecule, how does the cell viability read?
A: The cell viability was 94.9%.

Q: For `Nc1nc2c(ncn2COCCO)c(=O)[nH]1` [Acyclovir (Aciclovir)], which cell viability is on record?
A: Its cell viability is 95.1%.

Q: Which cell viability does the source give for `CC(=O)O[C@]1(C(C)=O)CC[C@H]2[C@@H]3C[C@H](C)C4=CC(=O)CC[C@]4(C)[C@H]3CC[C@@]21C` [Medroxyprogesterone acetate] here?
A: The cell viability was 94.7%.
